Screens (PubChem BioAssay)
Not all results are given here.
TDP1 cell noCPT – qHTS for Inhibitors of human tyrosyl-DNA phosphodiesterase 1 (TDP1): qHTS in cells in absence of CPT. 420,000 compounds, 15% hits. AID 686978, 2013. Potency, µM (highest dose often 46.2 µM), without a hit: at the highest dose activity change, negative = growth inhibition, actives largely listed as inhibitors. DT40 Tdp1-/- hTDP1 cells, no CPT, ATP luminescence, 48 h; also: potency is read from the fitted curve at half-maximal effect; % is scaled to controls: 0 for no effect and ±100 for the full control effect; nearly all actives have a fitted effect of over 55% in size
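No-CPT arm: Tdp1-/-;hTDP1 DT40 cells (400/well) plus compounds, incubated ≥48 hr at 37 °C. Readout CellTiter-Glo luminescence.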
D3 antag – blocks the human D3 dopamine receptor | max response, negative = inhibition, % | P35462 | D3R cells, DiscoveRx beta-arrestin luminescence, antagonist mode; hits give low values | 360,000 compounds, 2.5% hits; in the data active = max response below about -50%; inconclusive = no clear call, values can overlap the other calls; also: % is scaled to controls: 0 for no effect and ±100 for the full control effect
Target sequence (P35462 whole entry, looked up): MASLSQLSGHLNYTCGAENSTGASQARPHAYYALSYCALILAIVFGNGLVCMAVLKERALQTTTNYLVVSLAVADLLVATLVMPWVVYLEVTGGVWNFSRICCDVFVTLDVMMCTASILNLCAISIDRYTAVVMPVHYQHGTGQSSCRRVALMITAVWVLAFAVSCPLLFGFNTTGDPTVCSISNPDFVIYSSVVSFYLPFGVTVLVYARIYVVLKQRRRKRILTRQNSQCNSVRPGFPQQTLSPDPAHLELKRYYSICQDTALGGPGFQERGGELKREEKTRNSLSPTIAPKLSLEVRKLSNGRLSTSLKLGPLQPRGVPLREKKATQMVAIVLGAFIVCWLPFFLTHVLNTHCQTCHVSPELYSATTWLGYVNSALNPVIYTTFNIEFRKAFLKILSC
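Cells plated overnight at 1500 cells/well, then exposed to library compounds with dopamine controls for 90 minutes at 37 degrees C. DiscoveRx reagent added for 30–60 minutes at room temperature; luminescence read, quantitative HTS format.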
DT40 TDP1 CPT – DT40-hTDP1 cell growth loss with CPT; chicken DT40 Tdp1-/-;hTDP1 cells + 20 nM CPT, ATP luminescence, 48 h; Potency, µM (doses to about 46.2 µM), inactives show top-dose activity change, negative = growth inhibition, actives largely listed as inhibitors; 420,000 compounds, 12% hits; also: potency is read from the fitted curve at half-maximal effect; % is scaled to controls: 0 for no effect and ±100 for the full control effect; nearly all actives have a fitted effect of over 55% in size
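Chicken DT40 Tdp1-/- cells stably complemented with human TDP1 were seeded at 400 cells/well in medium containing 20 nM camptothecin, exposed to pin-transferred compounds, and grown at 37 °C for at least 48 hr. Viability was read as ATP luminescence.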
ClpP mod – qHTS Assay for Activators of ClpP; purified B. subtilis ClpP, FRET peptide cleavage, 20 min; Potency, µM (highest dose often 57.5 µM), inactives show at the highest dose activity change, negative = active; 340,000 compounds, 1.9% hits; active = well fitted falling curve with a large enough effect; inconclusive = small, poorly fitted or top-dose-only effect; inactive = no such curve, though single readings can be large or run the other way; also: potency is read from the fitted curve at half-maximal effect; the source files actives as falling curves though it sought activators and does not explain the sign; nearly all actives have a fitted effect of over 65% in size
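Purified B. subtilis ClpP, 10 microg/mL final in Tris/HCl pH8 with KCl, BSA, glycerol and Tween-20, cleaved an Abz/nitrotyrosine-quenched decapeptide. Fluorescence (ex 320, em 430) was read at 0 and 20 min at room temperature. Delta was normalized to 5.8 microM ADEP and DMSO/no-enzyme controls.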
IL1B secr inh – inhibitors of inflammasome signaling (IL-1 beta secretion). THP-1 LPS/ATP IL-1B secretion, AlphaLISA, 16 h; hits give low values. activity change, % at 57.5 µM. 360,000 compounds, 4.7% hits; in the data active = activity change below about -50%; inconclusive = mostly about -30% to -49%; also: % is scaled to controls: 0 for no effect and ±100 for the full control effect
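Secreted IL-1B measured by AlphaLISA bead assay after 16 h compound exposure of THP-1 cells; compounds (final up to 57.5 uM) added 1 h before LPS (250 ng/mL) and ATP (1.25 mM) stimulation; lower signal means less secretion.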
D3 ag – D3 dopamine receptor (human) agonism. max activation, %. 410,000 compounds, 0.58% hits. D3R DiscoveRx beta-arrestin cells, luminescence, 90 min. P35462; in the data active = max activation above about 30%; also: 0% is about no effect
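Agonist mode: compounds and dopamine controls were applied to plated cells for 90 min at 37 degrees C after an overnight attachment at 1500 cells/well. Luminescent read-out followed 30 - 60 minutes at room temperature with DiscoveRx detection reagent.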
An asterisk follows results filed as active; ? = inconclusive; . = not tested or not shown; [ ] = dose if it differs, or a comment. Unless noted, calls follow the shape of the dose curve; as a rule, active = well fitted inhibition curve with a large enough effect; inconclusive = small, poorly fitted or top-dose-only effect; inactive = flat fitted curve, though single readings scatter.

SMILES	TDP1 cell noCPT	D3 antag	DT40 TDP1 CPT	ClpP mod	IL1B secr inh	D3 ag
OC(CNCc1ccc(F)cc1)(c1ccc(F)cc1)c1ccc(F)cc1	?	-51*	23µM*	3%	-55*	2
Cc1cnc(C(=O)OCC(=O)c2ccc(Cl)cc2)cn1	16%	0	7%	-2%	0	-1
CCc1cccc(OCC(=O)Nc2ccccc2N2CCCC2)c1	?	10	?	-1%	-7	-2
COc1cc(CN2CCCC(CO)(Cc3cccc(Cl)c3)C2)cc(OC)c1O (configuration not stated)	?	9	?	-1%	-17	-9
Cc1cc(N/N=C/c2ccccc2O)nc(N2CCOCC2)n1	?	-8	-27%	.	?	-5
CCC(C)Nc1nc(-c2ccc3c(c2)NC(=O)CO3)cs1 (configuration not stated)	?	4	23µM*	1%	-2	-12
CCc1ccc(OCCn2ccnc2)cc1	-3%	3	5%	0%	-1	-1
Cc1ccc(C2CC(=O)n3nc(-c4cccc(C)c4)nc3S2)cc1 (configuration not stated)	-12%	.	-1%	1%	.	-18
CCOC(=O)C1=C(c2ccccc2)N=c2s/c(=C\c3cccc(O)c3)c(=O)n2C1c1cccs1 (configuration not stated)	26µM*	-12	?	-16%	-75*	-10
COc1cccc(C(=O)NCCS(=O)(=O)NCc2ccccn2)c1	2%	24	0%	-6%	4	2
CC(=O)N1CC(C)Oc2ccc(S(=O)(=O)Nc3ccc(Cl)cn3)cc21 (configuration not stated)	2%	5	-22%	-4%	25	3
Cc1ccc2nc(Nc3nc(CSc4nnnn4-c4ccccc4)cc(=O)[nH]3)nc(C)c2c1	-98%	38	-91%	2%	-12	5
CNc1nc(Nc2ccc(C)cc2C)c2sccc2n1	16µM*	0	13µM*	0%	0	-3
CCN1C(=O)[C@H]2[C@H]3CN=C(SCC4CC4)N3[C@@](CC)(C(=O)OC)[C@H]2C1=O	-6%	-6	1%	0%	16	-23
CCN1CCSc2ccc(C(=O)NCc3ccc(OC)cc3)cc21	?	.	-65%	4%	.	-19
C=CCN(c1ccccc1)S(=O)(=O)c1cccc2cccnc12	?	-7	-13%	3%	69	-6
CCOC(=O)c1c(C)nc2ccc(Cl)cc2c1-c1ccccc1	?	8	-20%	-2%	-6	5
CN(C)C=Nc1c(C(=O)c2ccccc2)sc2nccc(N(C)C)c12	?	-22	-23%	.	-54*	-12
CCc1ccc2ncc3c(-c4ccc(C)cc4)nn(CC(=O)Nc4ccc(C)cc4)c3c2c1	1%	.	-15%	-8%	.	6
